Screens as filed in PubChem BioAssay.
ELG1 repair inh: blocks ELG1-dependent DNA repair in HEK293T cells; Potency, µM (highest dose often 46.1 µM), inactives show top-dose activity change, negative = inhibition, usual class: inhibitors; 330,000 tested, 2.3% active; HEK293T ELG1-luciferase reporter, luminescence, 16 h; DNA damage induced by 5-fluorouridine; AID 504467; note: % is set by controls: 0 for no effect and ±100 for the full control effect; nearly all actives have a fitted effect of over 55% in size
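Cells (2,000 per well) received 5-fluorouridine plus test compound or DMSO and were incubated 16 hr at 37 °C, 5% CO2. Luciferase activity was read by luminescence 30 min after ONE-Glo addition; signal suppression marked inhibition of damage-induced ELG1 function.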
A-T KAP1 phos: potential ataxia-telangiectasia treatments restoring KAP-1 phosphorylation; F2112 A-T fibroblasts, KAP-1 phosphorylation AlphaLISA; neocarzinostatin DNA damage 30 min before lysis; Potency, µM (doses to about 57.5 µM), for inactives: at the top dose activation, actives largely listed as activators; 320,000 tested, 0.19% active; AID 485349; note: % of control where 0% means no effect; nearly all actives have a fitted effect of over 45% in size
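hTERT-immortalized A-T patient fibroblasts (F2112), 500 cells/well in OPTI-MEM, 1% FBS, got compounds for 60 min, then NCS for 30 min at 37C. Lysates were then assayed for phospho-KAP-1 by AlphaLISA (anti-pKAP1 donor, anti-KAP1 acceptor beads), 6 hr at 25C.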
SW480 rerep: DNA re-replication induction in SW480 cells | 340,000 tested, 1.8% active | SW480 DNA re-replication, Hoechst DNA content imaging, 48 h | Potency, µM (titrated, usually from 46.1 µM), for the others: top-dose re-replication activation, most hits filed as activators; note: % of control where 0% means no effect; nearly all actives have a fitted effect of over 55% in size
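Quantitative HTS format with DMSO vehicle controls; 48 hr drug incubation at 37 C, then 40 min Hoechst staining and scanning imager measurement at 405 nm excitation.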
MCF10A rerep: DNA re-replication induction in MCF 10a cells; Potency, µM (doses to about 46.1 µM), for inactives: at the highest dose activity, positive = re-replication, actives largely listed as activators; AID 624296; 350,000 tested, 2.9% active; MCF 10A DNA re-replication, Hoechst nuclear intensity, 48 h; note: % of control where 0% means no effect; nearly all actives have a fitted effect of over 50% in size
p53 reactivation: restores transcriptional activity of mutant p53; H1299 p53-A138V BP100-luciferase reporter, luminescence, 24 h; Potency, µM (top dose mostly 92.2 µM), for the others: at the highest dose activity change, positive = activation, usual class: activators; 320,000 tested, 0.063% active; AID 504706; note: % of control where 0% means no effect; nearly all actives have a fitted effect of over 45% in size
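p53-null H1299 cells stably carrying temperature-sensitive p53-A138V and a BP100-luciferase reporter were pinned with compounds (4-point, 1:5 series) and held 24 hrs at 37 deg C. Luminescence was read 10 min after detection reagent.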
ELG1 genotoxic: genotoxicity induction in ELG1-luciferase HEK293T cells; HEK293T ELG1-luciferase reporter, luminescence, 16 h; Potency, µM (titrated, usually from 46 µM), inactives show top-dose activity change, positive = activation, usual class: activators; 330,000 tested, 1.3% active; AID 504466; note: % of control where 0% means no effect; nearly all actives have a fitted effect of over 60% in size
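Cells (2,000/well) expressing the ELG1-luciferase fusion are dosed by pin tool and kept 16 hr at 37 °C, 5% CO2. Signal comes from ONE-Glo luciferase reagent after 30 min at room temperature.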
ELG1 FLuc counter: luciferase inhibition in cell-free luciferin readout for ELG1 hits. shares compounds with ELG1 repair inh. cell-free firefly luciferase luminescence counter-screen, ViewLux. Potency, µM (titrated, usually from 46.1 µM), inactives show at the top dose activity change, negative = inhibition, hits mostly inhibitors. 350 tested, 3% active; note: % is set by controls: 0 for no effect and ±100 for the full control effect
ELG1 Luc conf: human ELG1 repair inhibition, luciferase-tagged ELG1 confirmation; 670 tested, 68% active; Potency, µM (titrated, usually from 46.1 µM), inactives show at the top dose activity change, negative = inhibition, usual class: inhibitors; AID 624248; shares compounds with ELG1 repair inh; HEK293T ELG1-luciferase levels, luminescence; cells co-treated with 5-fluorouridine; note: % is set by controls: 0 for no effect and ±100 for the full control effect; nearly all actives have a fitted effect of over 55% in size
Target sequence (Q96QE3 whole entry, looked up): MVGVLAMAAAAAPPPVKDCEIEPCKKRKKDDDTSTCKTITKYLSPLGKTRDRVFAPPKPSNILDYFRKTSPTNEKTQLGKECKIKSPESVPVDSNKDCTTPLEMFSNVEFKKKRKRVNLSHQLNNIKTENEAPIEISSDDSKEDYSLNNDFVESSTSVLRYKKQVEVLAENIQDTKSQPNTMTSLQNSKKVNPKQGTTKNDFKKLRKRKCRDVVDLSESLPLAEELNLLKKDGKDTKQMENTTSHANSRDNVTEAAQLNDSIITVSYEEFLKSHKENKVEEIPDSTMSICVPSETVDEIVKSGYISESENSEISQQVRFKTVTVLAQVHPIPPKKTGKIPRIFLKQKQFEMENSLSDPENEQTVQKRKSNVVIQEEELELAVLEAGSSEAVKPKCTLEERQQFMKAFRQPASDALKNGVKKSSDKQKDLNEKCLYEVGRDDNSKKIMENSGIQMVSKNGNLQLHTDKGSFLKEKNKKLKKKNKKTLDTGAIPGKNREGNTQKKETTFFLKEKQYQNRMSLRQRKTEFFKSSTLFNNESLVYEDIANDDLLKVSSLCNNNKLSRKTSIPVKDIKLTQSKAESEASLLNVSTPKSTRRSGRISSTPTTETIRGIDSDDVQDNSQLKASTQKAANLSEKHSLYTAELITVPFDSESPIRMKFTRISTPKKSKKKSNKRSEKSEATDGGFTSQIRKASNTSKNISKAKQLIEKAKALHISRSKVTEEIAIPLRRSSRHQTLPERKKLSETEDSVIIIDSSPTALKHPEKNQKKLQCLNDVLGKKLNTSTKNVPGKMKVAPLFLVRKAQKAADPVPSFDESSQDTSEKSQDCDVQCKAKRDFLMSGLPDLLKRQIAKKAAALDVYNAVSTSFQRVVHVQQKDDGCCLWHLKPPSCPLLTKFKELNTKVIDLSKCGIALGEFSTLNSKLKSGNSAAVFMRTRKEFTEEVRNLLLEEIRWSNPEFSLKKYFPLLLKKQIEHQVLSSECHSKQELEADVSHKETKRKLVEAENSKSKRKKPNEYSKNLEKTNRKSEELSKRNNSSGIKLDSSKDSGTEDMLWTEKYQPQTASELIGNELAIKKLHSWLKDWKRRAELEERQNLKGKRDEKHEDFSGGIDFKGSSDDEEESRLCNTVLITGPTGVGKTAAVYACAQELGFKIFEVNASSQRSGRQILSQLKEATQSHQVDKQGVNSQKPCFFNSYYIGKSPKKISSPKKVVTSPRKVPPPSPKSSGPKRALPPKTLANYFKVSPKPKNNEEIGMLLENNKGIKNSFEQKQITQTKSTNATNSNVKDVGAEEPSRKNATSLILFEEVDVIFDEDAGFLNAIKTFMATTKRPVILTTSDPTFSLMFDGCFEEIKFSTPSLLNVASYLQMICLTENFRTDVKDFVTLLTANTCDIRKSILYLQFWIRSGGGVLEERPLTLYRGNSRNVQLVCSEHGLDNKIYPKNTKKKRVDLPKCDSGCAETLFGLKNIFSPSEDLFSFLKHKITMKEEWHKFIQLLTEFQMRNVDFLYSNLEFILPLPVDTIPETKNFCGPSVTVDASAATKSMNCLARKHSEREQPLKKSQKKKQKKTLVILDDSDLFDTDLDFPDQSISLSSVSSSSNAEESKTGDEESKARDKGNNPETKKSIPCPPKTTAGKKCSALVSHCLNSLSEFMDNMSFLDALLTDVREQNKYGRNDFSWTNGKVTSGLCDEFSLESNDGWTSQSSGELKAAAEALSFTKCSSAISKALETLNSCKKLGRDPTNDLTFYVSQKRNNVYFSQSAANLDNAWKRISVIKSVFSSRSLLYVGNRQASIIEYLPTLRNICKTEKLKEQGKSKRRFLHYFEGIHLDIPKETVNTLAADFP
ELG1-Luc MMS: inhibits ELG1-dependent repair under MMS stimulation in HEK293T cells | shares compounds with ELG1 repair inh | HEK293T luciferase-tagged ELG1 level, MMS stimulated | Potency, µM (highest dose often 46.1 µM), without a hit: top-dose activity change, negative = inhibition, usual class: inhibitors | 670 tested, 53% active; note: % is set by controls: 0 for no effect and ±100 for the full control effect; nearly all actives have a fitted effect of over 60% in size
ELG1 5FU viab: confirmation of ELG1 repair inhibitors: viability with 5FU; Potency, µM (doses to about 46.1 µM), without a hit: at the highest dose activity change, negative = viability loss, most hits filed as cytotoxic; shares compounds with ELG1 repair inh; cell viability with 5-FU, ELG1-dependent repair; AID 624250; 670 tested, under 10 active;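 note: ELG1-luc HEK293T cells cotreated with 5-fluorouridine at 10 µM final; viability measured 16 h after compound addition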
ELG1 MMS cell: confirmation of ELG1 repair inhibitors: viability with MMS | shares compounds with ELG1 repair inh | Cell viability with MMS, ELG1-dependent DNA repair | Potency, µM (top dose mostly 46.1 µM), for the others: at the highest dose activity change, negative = viability loss, most hits filed as cytotoxic | 670 tested, 33% active | AID 624251;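 note: ELG1-luc HEK293T cells co-treated with 10 µM MMS; viability read 16 h after compound addition; % is set by controls: 0 for no effect and ±100 for the full control effect; nearly all actives have a fitted effect of over 60% in size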
ELG1 unstim viab: affects unstimulated cell viability, ELG1 hit counter-screen | shares compounds with ELG1 repair inh | cell viability counter-screen, unstimulated, luminescence | Potency, µM (series often up to 45.9 µM), without a hit: at the top dose activity change, negative = loss of viability, actives largely listed as cytotoxic | 900 tested, 8% active;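 note: compound exposure lasted 16 hours before reading; % is set by controls: 0 for no effect and ±100 for the full control effect; nearly all actives have a fitted effect of over 55% in size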
FLuc enzyme: inhibits purified firefly luciferase, counter-screen for ELG1 hits | shares compounds with ELG1 repair inh | purified firefly luciferase, luminescence counter-screen | Potency, µM (series often up to 57.5 µM), inactives show at the top dose activity, negative = inhibition, actives largely listed as inhibitors | 350 tested, 10% active | AID 624253; note: % is set by controls: 0 for no effect and ±100 for the full control effect
An asterisk follows results filed as active; ? = inconclusive; . = no result given; [ ] = another dose, or the depositor's remark. This is a sample that favours compounds with a hit; in the whole collection about 7.1% have one here. Calls come from the whole dose curve; as a rule, active = well fitted curve in the direction sought with a large enough effect; inconclusive = small, poorly fitted or top-dose-only effect, or another doubt; inactive = no such curve, though single readings can be large; an effect the other way counts as inactive or inconclusive. Potency is the fitted concentration of half-maximal effect.

SMILES	ELG1 repair inh	A-T KAP1 phos	SW480 rerep	MCF10A rerep	p53 reactivation	ELG1 genotoxic	ELG1 Luc conf	ELG1-Luc MMS	ELG1 5FU viab	ELG1 MMS cell	ELG1 unstim viab	others
COc1ccc([C@H]2Cc3cc(O)cc(O)c3C(=O)O2)cc1O	?	-3%	-18%[9.22 µM]	?	9%	5.2µM*	.	.	.	.	9%
O=C(CCN1C(=O)NC2(CCCC2)C1=O)Nc1ccc(-c2nc3ccccc3s2)cc1	?	4%	16µM*	23µM*	.	?	.	.	.	.	?	ELG1 FLuc counter=120%;FLuc enzyme=3.7µM*
Cc1nn(-c2ccccc2)c(C)c1C(=O)OCC(=O)c1c(N)n(CC(C)C)c(=O)n(C)c1=O	3.3µM*	3%	2%	13%	11%	-20%	4µM*	0.79µM*	?	1.3µM*	?
O=C(Nc1ccc(F)cc1)C1CCC(CNc2c(N3CCCCC3)c(=O)c2=O)CC1 (stereo not given)	0%	-9%	-4%	0%	-6%	-3%	?	7%	5%	-4%	-11%	ELG1 FLuc counter=73%;FLuc enzyme=-10%
Cc1ccc(N2CN=c3s/c(=C\c4cccnc4)c(=O)n3C2)cc1	2.3µM*	13%	1%	6%	21%	-10%	?	?	1%	1%	?	ELG1 FLuc counter=-13%;FLuc enzyme=-19%
Cn1cccc1/C=N\NC(=O)Cc1ccc(Br)c2ccccc12	3.7µM*	-4%	?	?	4%	-6%	?	7.9µM*	-13%	7.9µM*	?
Cc1ccc(-c2nnc(SCC(=O)Nc3ccccc3F)o2)cc1	?	17%	-6%	-3%	-15%	0.16µM*	.	.	.	.	?	ELG1 FLuc counter=8.9µM*;FLuc enzyme=18µM*
C=CCN1C(=O)/C(=C/c2ccc(OCC(=O)O)cc2)S/C1=N/c1nccs1	6%	-8%	1%	?	-12%	1%	.	.	.	.	.
O=[N+]([O-])c1nn(-c2ccccc2)n(O)c1=NCCc1ccccc1	?	-4%	?	?	?	?	.	.	.	.	.
COc1ccc(S(=O)(=O)Nc2cccc3cccnc23)c([N+](=O)[O-])c1	.	.	.	.	.	.	.	.	.	.	?
COc1ccc(C2/C=C\CN(S(=O)(=O)c3ccc(C)cc3)CC(=O)N2Cc2ccc(F)cc2)cc1 (stereo not given)	1%	-3%	4%	6%	2%	-4%	.	.	.	.	.
CC1CCc2c(sc3ncnc(SCC(=O)N4CCN(C(=O)c5ccco5)CC4)c23)C1 (stereo not given)	-3%	0%	.	.	-1%	-4%	.	.	.	.	.
COc1ccc2cc3c(N)nn(C(=O)c4ccccc4[N+](=O)[O-])c3nc2c1	2.3µM*	1%	1%	?	-1%	-10%	1.8µM*	14µM*	4%	?	?
CCOC(=O)c1cc(-c2cc(OC)c(OC)c(OC)c2)nc2c1c(=O)[nH]c(=O)n2Cc1ccccc1	13%	-2%	-5%	2%	-1%	8.2µM*	.	.	.	.	?	ELG1 FLuc counter=42%;FLuc enzyme=-5%
Cc1nc2cc(-c3ccccc3)nn2c(N)c1-c1ccccc1	?	1%	-6%	15%	95%	1.8µM*	.	.	.	.	0%	ELG1 FLuc counter=58%;FLuc enzyme=0.37µM*
O=C(c1cccs1)c1ccccc1Cc1cccs1	.	.	-5%	-1%	.	.	.	.	.	.	.
O=C(c1ccco1)N1CCN(C(c2ccccc2)c2nnnn2Cc2cccs2)CC1 (stereo not given)	15%	6%	-4%	-5%	-18%	0%	.	.	.	.	.
OC(Cc1ccnc2ccccc12)C(Cl)(Cl)Cl (stereo not given)	.	.	-2%	9%	.	.	.	.	.	.	.
CC(=O)Nc1ccc(NC(=O)C(C)OC(=O)/C=C/c2cn(-c3ccccc3)nc2-c2cccnc2)cc1 (stereo not given)	1.6µM*	3%	-3%	?	-28%	-7%	0.79µM*	25µM*	?	25µM*	?
C=CCn1c(SCC(=O)N2CC(=O)Nc3ccccc32)nc2scc(-c3ccccc3)c2c1=O	1.6µM*	-13%	5%	-19%	-10%	-3%	22µM*	-7%	7%	-7%	?
COc1ccc(/C=C/c2ccc3ccccc3n2)cc1OC	.	.	.	.	.	.	.	.	.	.	?	ELG1 FLuc counter=36%;FLuc enzyme=?
CCNC(=O)COC(=O)c1cc(C)n(-c2ccccc2)c1C	26%	12%	?	13%	3%	?	.	.	.	.	.
Cc1noc(C)c1COc1ccccc1C(=O)NCCc1ccc(F)cc1	.	.	-9%	-4%	.	.	.	.	.	.	.
CCC(C)N(CC(=O)Nc1cccc(C)c1C)C(=O)CCl (stereo not given)	4.6µM*	32%	?	?	-10%	-22%	14µM*	1.6µM*	?	7.1µM*	28µM*
Cc1ccc(NC(=O)CCc2nnc3ccc(N4CCC(C)CC4)nn23)nc1	2.9µM*	3%	-14%	5%	2%	5%	4.4µM*	29%	?	0%	?
